Sampled rows, rich in hits. Any-hit rate of the full collection: about 27%.
sEH act = increases human soluble epoxide hydrolase activity | activation, % at 2 µM | purified human sEH enzymatic activity, activator screen | 91,000 tested, 0.04% active | P34913; in the data active = activation above about 37%
CYP2C19 activ = cytochrome P450 2C19 (human) activation; 96,000 tested, under 10 active; P33261; AID 1025; recombinant CYP2C19, luciferin-H EGE luminescence; active compounds read high; 0 = fully inhibited enzyme, 1 = untreated enzyme; activation factor at 5 µM;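 active = activation factor of at least 2 at 5 µM in the primary screen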;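 also: 0 = wells with 2.5 mM tranylcypromine and 1 = vehicle-only wells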
CYP2C9 inh = blocks human cytochrome P450 2C9; AID 777; CYP2C9 Supersomes, luciferin-H conversion, luminescence; P11712; inhibition, % at 5 µM; 96,000 tested, 20% active;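 active = blocking of liver enzyme CYP2C9 beyond about 50% at 5 µM, limit read from the data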
Target sequence (P11712 whole entry, looked up): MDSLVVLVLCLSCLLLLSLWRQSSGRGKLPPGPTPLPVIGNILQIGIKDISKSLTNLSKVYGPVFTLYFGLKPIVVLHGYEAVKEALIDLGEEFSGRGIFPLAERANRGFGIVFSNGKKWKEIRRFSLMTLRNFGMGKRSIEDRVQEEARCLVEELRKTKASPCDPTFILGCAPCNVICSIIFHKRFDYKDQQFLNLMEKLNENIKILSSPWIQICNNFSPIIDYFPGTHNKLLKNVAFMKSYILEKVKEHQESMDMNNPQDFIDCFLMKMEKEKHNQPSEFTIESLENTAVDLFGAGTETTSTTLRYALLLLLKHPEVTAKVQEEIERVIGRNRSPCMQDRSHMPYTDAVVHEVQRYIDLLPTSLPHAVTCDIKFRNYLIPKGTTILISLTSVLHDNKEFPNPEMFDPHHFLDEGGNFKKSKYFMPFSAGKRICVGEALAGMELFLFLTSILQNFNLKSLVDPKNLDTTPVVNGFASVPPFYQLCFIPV
CYP2C19 inh = blocks human cytochrome P450 2C19; 96,000 tested, 21% active; AID 778; CYP2C19 Supersomes, luciferin-H EGE luminescence, 30 min; inhibition, % at 5 µM; P33261;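 active = CYP2C19 inhibition above a set limit at 5 µM in the primary screen, cut at about 50% in these data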;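 also: plate controls were negative control wells for no effect and 2.5 mM tranylcypromine positive control for full effect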
sEH inh = blocks human soluble epoxide hydrolase activity; P34913; recombinant human sEH enzymatic activity assay; inhibition, % at 2 µM; 91,000 tested, 0.34% active; AID 707; in the data active = inhibition above about 80%
CYP2C9 act = activators of human CYP2C9. P11712. recombinant CYP2C9, luciferin-H conversion, luminescence; active compounds read high; factor 1 = untreated enzyme, 0 = blocked. activation factor at 5 µM. 96,000 tested, 1.4% active. AID 1024;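 active = activation factor of 2 or more for CYP2C9 at a 5 µM dose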;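 also: 0 = sulfaphenazole-blocked wells and 1 = vehicle-only wells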
* marks the source's active call; other numbers are inactive results; . = no result shown.

SMILES	sEH act	CYP2C19 activ	CYP2C9 inh	CYP2C19 inh	sEH inh	CYP2C9 act
c1ccc(CNCCc2ccc3c(c2)OCO3)nc1	8	.	.	.	-4	.
COc1ccccc1N1CCN(Cc2ccc(Br)s2)CC1	.	0.1	78*	94*	.	0.2
CCn1c(=O)cc(SCC(=O)N2CCC3(CC2)OCCO3)c2ccccc21	-3	0.6	-120	39	4	2.2*
C=CCn1c(O)c(C(CC)=NCc2cc(OC)cc(OC)c2)c(=O)[nH]c1=O	-7	0.5	95*	46	5	0
Cc1ccc(N2C(=O)NC(=O)/C(=C/c3ccc(OC(=O)c4cccs4)cc3)C2=O)cc1	-6	0.5	-2	54*	4	1
COC(=O)c1c(N)n(Cc2ccc(OC)cc2)c2nc3ccccc3nc12	.	0.3	71*	75*	.	0.3
CC(=NCCN1CCCCC1)c1c(O)n(Cc2ccccc2)c(=O)[nH]c1=O	4	1.2	-10	-19	-7	1.1
COC(=O)c1ccc(COc2cc(C)cc3oc(=O)c4c(c23)CCCC4)o1	10	0.2	98*	79*	-11	0
CCCC1COC(Cn2cncn2)(c2ccc(Cl)cc2Cl)O1 (stereo not given)	17	0.1	77*	93*	-18	0.2
Clc1ccc(-c2nc3ccc(Cl)cn3c2CN2CCOCC2)cc1	20	0.2	64*	77*	-22	0.4
Fc1ccc(C2=CCN(C(c3cccs3)c3nnnn3CCc3ccccc3)CC2)cc1 (stereo not given)	6	0.5	74*	50*	-4	0.3
CCC(=O)c1c(O)n(C2CCCCCC2)c(=O)[nH]c1=O	-11	0.8	20	18	13	0.8
CCC(C(=O)N1CCC2(CC1)OCCO2)c1ccccc1 (stereo not given)	-4	.	.	.	4	.
COc1ccc(OC)c(N2C(=O)NC(=O)C(CCc3ccncc3)(CCc3ccncc3)C2=O)c1	6	.	.	.	-7	.
O=C(c1ccco1)c1cn(Cc2ccc(Cl)cc2)c2ccccc12	18	0.2	94*	84*	-23	0.1
O/N=C/c1c[nH]c2ccccc12	5	1	-15	5	-4	1.1
COc1cc(CN2CCN(c3cc(C)ccc3C)CC2)ccc1O	-11	0.4	33	56*	10	0.7
Cc1cccnc1-n1c(C)nc2ccccc2c1=O	6	1.2	-12	-17	-8	1.1
O=C1C2CCCN2C(c2cccnc2)N1c1nccs1 (stereo not given)	.	1.1	-2	-7	.	1
CC(=NCCC1=CCCCC1)c1c(O)n(C)c(=O)n(C)c1=O	-10	0.6	50*	42	9	0.5
Cc1cc(OCC(=O)Nc2c(C)n(C)n(-c3ccccc3)c2=O)c2c3c(c(=O)oc2c1)CCC3	.	0.9	-2	10	.	1
OCCN(CC#CC(O)(c1ccccc1)C1CCCC1)CCO (stereo not given)	.	0.7	-6	31	.	1.1
O=C1NC(=O)C(CCc2ccncc2)(c2ccccc2)C(=O)N1	6	0.4	93*	55*	-6	0.1
CCOC(=O)c1c(-n2c(C)cc(/C=C3\C(=O)NC(=O)N(C)C3=O)c2C)sc2c1CCCC2	-3	0.6	71*	43	4	0.3
COC(=O)CC1(CC(=O)OC)C(=O)NC(=O)NC1=O	1	1	-6	-2	-3	1.1
SMILES	sEH act	CYP2C19 activ	CYP2C9 inh	CYP2C19 inh	sEH inh	CYP2C9 act
CCN1CCN(Cc2cc(Br)ccc2O)CC1	0	0.8	-33	22	-2	1.3
COc1ccccc1OCCCn1cc(C(=O)c2ccco2)c2ccccc21	6	0	96*	98*	-7	0
O=c1cccc2n1CC1CC2CN(Cc2ccc3c(c2)OCO3)C1 (stereo not given)	.	0.4	52*	57*	.	0.5
CN1CCN(c2c[nH]c(=O)[nH]c2=O)CC1	1	.	.	.	2	.
CCCCCCn1c(O)c(C(C)=NC)c(=O)[nH]c1=O	4	0.2	61*	83*	0	0.4
CCN1CCN(Cc2cc(Br)cc(Br)c2O)CC1	2	0.4	9	60*	-4	0.9
CC(C)n1nnnc1CN1CCN(C)CC1	-8	0.9	-9	7	9	1.1
O=C(COc1ccc(Cl)cc1Cl)N1CCN(C/C=C/c2ccccc2)CC1	1	0.6	56*	43	-1	0.4
CCCCCSc1cc(OC)c(CCN)cc1OC	6	0	45	96*	-6	0.5
CC(C)CC12CN3CCN(CC(C3)C1O)C2 (stereo not given)	0	1.1	-3	-10	1	1
O=P(Nc1ccccc1)(Nc1ccccc1)Oc1cccc(Cl)c1	-1	0.5	51*	47	2	0.5
CC(C)N(CC(O)c1cccc([N+](=O)[O-])c1)C(C)C (stereo not given)	12	1	-5	4	-9	1
O=C1OCCC1NC1=NCCC1 (stereo not given)	4	1	1	-2	-1	1
Nc1ccc2c(c1)oc1ccccc12	1	0.8	21	22	2	0.8
CC1(C)C(C(=O)NN2C(=O)c3ccccc3C2=O)C1(C)C	18	0.8	2	20	-16	1
CCCCn1c(O)c(C(C)=NCC2CCCO2)c(=O)[nH]c1=O (stereo not given)	24	0.8	23	20	-25	0.8
